Tested on: Vero E6 infected with SARS-CoV-2
Assay: inhibition of SARS-CoV-2 cytopathic effect; higher = more antiviral protection, active = above 15
Details: 48 h

Measured: inhibition of SARS-CoV-2 cytopathic effect

NNC(=O)CSc1nc2scc(-c3ccccc3)c2c(=O)n1-c1ccccc1
inactive: 1 nM -1.69% | 8.33 nM 1.94% | 100 nM -0.83% | 833.33 nM -2.58% | 10000 nM -1.58%

COc1cc2c(Nc3ccc(Cl)c(Cl)c3F)ncnc2cc1OC[C@@H]1C[C@@H]2CN(C)C[C@@H]2C1
inactive: 1 nM -2.06% | 8.33 nM -2.66% | 100 nM -5.42% | 833.33 nM -14.7% | 10000 nM -22.4%

COC(=O)Nc1nc2cc(C(=O)c3ccccc3)ccc2[nH]1 [mebendazole]
inactive: 1 nM -1.33% | 8.33 nM 0.93% | 100 nM -0.07% | 833.33 nM 0.95% | 10000 nM 0.89%

O=C(O)c1ccc(O)c2ncccc12
inactive: 1 nM 0.11% | 8.33 nM 1.32% | 100 nM 1.3% | 833.33 nM 3.02% | 10000 nM 1.28%

COc1c(C)c(C(=O)c2ccc(N)c(C(=O)O)c2)n2ccccc12
inactive: 1 nM -2.54% | 8.33 nM 1.8% | 100 nM 0.21% | 833.33 nM -1.06% | 10000 nM -1.34%

CC(=O)[C@H]1CC[C@H]2[C@@H]3CC=C4C[C@@H](O)CC[C@]4(C)[C@H]3CC[C@]12C [pregnenolone]
inactive: 1 nM -0.59% | 8.33 nM 3.91% | 100 nM -5.44% | 833.33 nM -1.71% | 10000 nM -3.04%

CC(=O)N(OCc1ccccc1)[C@@H]1c2cc(C#N)ccc2OC(C)(C)[C@H]1O
inactive: 1 nM -4.41% | 8.33 nM -2.98% | 100 nM -6.3% | 833.33 nM 2.7% | 10000 nM 2.53%
